Data on nine molecules can be found in PubChem BioAssay (NCI).

Test systems include RPMI-8226 leukemia; OVCAR-8 ovarian; OVCAR-5 ovarian; OVCAR-4 ovarian; SK-OV-3 ovarian; IGROV1 ovarian; OVCAR-3 ovarian; HS 578T breast; NCI/ADR-RES ovarian; T-47D breast; BT-549 breast; MDA-MB-435 melanoma; SW-620 colon; MCF7 breast; HCT-116 colon; HCC-2998 colon; KM12 colon.
What all share (assay): NCI-60 one-dose screen, 48 h (100 = growth as untreated, 0 = no growth, -100 = all killed)
Conditions in all cases: 10 µM unless noted

About 83,000 compounds went through this panel and 20% of them were active in at least one assay; those are over-represented in the sample as a whole.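 Step 1: grow cells in 96-well plates. Step 2: add test compound at a single concentration. Step 3: incubate 48 h. Step 4: record percent growth.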 Values without a mark were called inactive. Calls of active or inactive are those of the source. How the source made its calls: active means growth percent below 10; inactive means the rest.

Take `CCNc1nc2ccc(Nc3ccnc4cc(Cl)ccc34)cc2[nH]1`: the growth with RPMI-8226 leukemia was 86.7%; in the assay on OVCAR-8 ovarian, 75.8%; in the assay on OVCAR-5 ovarian it was 113%; in the assay with OVCAR-4 ovarian it was 82.6%; with SK-OV-3 ovarian, 108%; with IGROV1 ovarian, 91.3%. Further, the growth in the assay on OVCAR-3 ovarian was 107%; in the assay on HS 578T breast it was 91.4%; in the assay with NCI/ADR-RES ovarian, 95.8%; in the assay on T-47D breast it was 100%; in the assay with BT-549 breast, 86.8%; in the assay with MDA-MB-435 melanoma, 93.1%. For the same molecule, the growth with SW-620 colon was 57.8%; with MCF7 breast, 45.1%; in the assay on HCT-116 colon, 17.3%; in the assay with HCC-2998 colon, 84.1%; in the assay on KM12 colon it was 67%.

As for `C[C@H]1[C@H](C)CC[C@]2(C(=O)Nc3ccc4ncccc4c3)CC[C@]3(C)C(=CC[C@@H]4[C@@]5(C)CCCNC(C)(C)[C@@H]5CC[C@]43C)[C@H]12`, the growth in the assay on RPMI-8226 leukemia is -42.3% (active); in the assay with OVCAR-8 ovarian it was -80.5% (active); in the assay on OVCAR-5 ovarian, 74.9%; with OVCAR-4 ovarian, 27.8%; with SK-OV-3 ovarian, 103%; with IGROV1 ovarian, -73.3% (active). Besides, the growth in the assay with OVCAR-3 ovarian is -45.1% (active); with HS 578T breast, -53.3% (active); in the assay with NCI/ADR-RES ovarian it was -48.6% (active); with T-47D breast it was 78%; in the assay with BT-549 breast, 92%; in the assay with MDA-MB-435 melanoma, -91.8% (active). Further, the growth in the assay with SW-620 colon is -83.9% (active); in the assay on MCF7 breast, -83.4% (active); in the assay on HCT-116 colon, -100% (active); in the assay with HCC-2998 colon it was -84.4% (active); in the assay with KM12 colon, -60.5% (active).

Take `O=S(=O)(NCCCNc1nccc(-c2c(-c3cccc(O)c3)nc3occn23)n1)c1ccc(Cl)cc1`: the growth in the assay with RPMI-8226 leukemia was 81%; with OVCAR-8 ovarian, 77.5%; with OVCAR-5 ovarian it was 130%; with OVCAR-4 ovarian, 108%; in the assay with SK-OV-3 ovarian, 75.4%; in the assay on IGROV1 ovarian, 59.7%. The growth is 93.2% in the assay on OVCAR-3 ovarian; 92.8% in the assay on HS 578T breast; 112% in the assay on NCI/ADR-RES ovarian; 64.2% in the assay with T-47D breast; 102% with BT-549 breast; 33.8% with MDA-MB-435 melanoma. Besides, the growth with SW-620 colon was 109%; in the assay on MCF7 breast, 82.6%; in the assay on HCT-116 colon, 61.9%; with HCC-2998 colon, 120%; in the assay with KM12 colon it was 86.2%.

Consider `COC1=CC(=O)c2ccccc2C1=O`, for which the growth in the assay on RPMI-8226 leukemia was 73%; in the assay on OVCAR-8 ovarian, 65.4%; in the assay with OVCAR-5 ovarian, 107%; in the assay with OVCAR-4 ovarian, 70.4%; in the assay with SK-OV-3 ovarian, 101%; with IGROV1 ovarian it was 83.6%. Besides, the growth was 24.5% in the assay on OVCAR-3 ovarian; 100% in the assay with HS 578T breast; 60.8% with NCI/ADR-RES ovarian; 59% in the assay on T-47D breast; 85% in the assay with BT-549 breast; 108% with SW-620 colon. The growth with MCF7 breast is 56.9%; in the assay with HCT-116 colon, 29.9%; with HCC-2998 colon, 107%; in the assay on KM12 colon, 94.8%.

Turning to `COc1cc(-c2cc(-c3ccc(N(C)C)cc3)nc(N3CCOCC3)c2C#N)cc(OC)c1OC`, the growth with RPMI-8226 leukemia was 9.28% (active); in the assay on OVCAR-8 ovarian, 22.4%; in the assay with OVCAR-5 ovarian it was 37.9%; in the assay with OVCAR-4 ovarian it was 64.5%; with SK-OV-3 ovarian, 55.9%; in the assay with IGROV1 ovarian, 42.2%. Further, the growth is 87.9% in the assay on OVCAR-3 ovarian; 77.9% in the assay on HS 578T breast; 4.22% (active) in the assay with NCI/ADR-RES ovarian; 29.5% in the assay on T-47D breast; 47.2% in the assay on BT-549 breast; 4.97% (active) with MDA-MB-435 melanoma. The growth in the assay on SW-620 colon was 42.5%; with MCF7 breast, 36.2%; in the assay on HCT-116 colon, 12.3%; with HCC-2998 colon, 19.8%; in the assay with KM12 colon, 28.3%.

In the case of `O=C(/C=C/c1ccc(Cl)cc1)c1ccc(NC(=O)N2CCN(c3cc4c(cc3F)c(=O)c(C(=O)O)cn4C3CC3)CC2)cc1`, the growth is 79.1% with RPMI-8226 leukemia; 65.3% in the assay on OVCAR-8 ovarian; 103% in the assay with OVCAR-5 ovarian; 99.2% in the assay on OVCAR-4 ovarian; 99.1% with SK-OV-3 ovarian; 89.2% in the assay on IGROV1 ovarian. For the same molecule, the growth in the assay on OVCAR-3 ovarian is 93.8%; with HS 578T breast, 86.7%; in the assay with NCI/ADR-RES ovarian, 99.8%; with T-47D breast it was 76.4%; with BT-549 breast, 52.2%; with MDA-MB-435 melanoma, 98.8%. Also, the growth with SW-620 colon was 97.2%; with MCF7 breast it was 22.6%; in the assay on HCT-116 colon, 11.8%; in the assay on HCC-2998 colon, 102%; with KM12 colon, 85.8%.

For `CN1CCN(CCNc2nccc(-c3c(-c4cccc(O)c4)nc4sccn34)n2)S1(=O)=O`, the growth is 48.7% in the assay with RPMI-8226 leukemia; 73.3% in the assay on OVCAR-8 ovarian; 68.6% in the assay on OVCAR-5 ovarian; 77.5% with OVCAR-4 ovarian; 47.1% with SK-OV-3 ovarian; 45.7% with IGROV1 ovarian. Further, the growth is 81.5% in the assay on OVCAR-3 ovarian; 76.7% in the assay on HS 578T breast; 101% in the assay with NCI/ADR-RES ovarian; 68.5% in the assay with T-47D breast; 52.3% with BT-549 breast; 29.2% in the assay with MDA-MB-435 melanoma. The growth in the assay with SW-620 colon was 65.4%; in the assay with MCF7 breast, 71.3%; in the assay on HCT-116 colon, 25.1%; in the assay with HCC-2998 colon it was 88%; with KM12 colon, 34.4%.

With `COc1ccc(-c2[nH][nH]c(=O)c2-c2nc3ccccc3s2)cc1`, the growth is 99.4% in the assay with RPMI-8226 leukemia; 106% in the assay on OVCAR-8 ovarian; 105% in the assay with OVCAR-5 ovarian; 109% in the assay on OVCAR-4 ovarian; 106% with SK-OV-3 ovarian; 105% in the assay with IGROV1 ovarian. Further, the growth in the assay with OVCAR-3 ovarian is 110%; with HS 578T breast, 107%; with NCI/ADR-RES ovarian, 97.7%; in the assay on T-47D breast it was 109%; in the assay on BT-549 breast, 97.6%; in the assay on MDA-MB-435 melanoma it was 101%. Besides, the growth is 101% with SW-620 colon; 93.9% in the assay with MCF7 breast; 101% with HCT-116 colon; 99.6% in the assay on HCC-2998 colon; 101% with KM12 colon.

On to `O=C(N/N=C/c1cc2ccccc2n2nnnc12)Nc1ccccc1`, for which the growth with RPMI-8226 leukemia was 101%; in the assay with OVCAR-8 ovarian, 103%; in the assay with OVCAR-5 ovarian, 106%; in the assay with OVCAR-4 ovarian it was 108%; in the assay with SK-OV-3 ovarian it was 112%; in the assay with IGROV1 ovarian it was 112%. Moreover, the growth in the assay on OVCAR-3 ovarian was 111%; with HS 578T breast, 109%; in the assay with NCI/ADR-RES ovarian, 105%; in the assay with T-47D breast it was 108%; in the assay with BT-549 breast, 114%; with SW-620 colon it was 107%. Moreover, the growth was 92.3% in the assay on MCF7 breast, 113% in the assay on HCT-116 colon, 108% with HCC-2998 colon and 104% with KM12 colon.
